Screening results deposited in PubChem by National Center for Advancing Translational Sciences (NCATS).
Compounds with a hit are over-represented: about 12% of the library has one in this group of screens.
BAZ2B inh – inhibitors of human BAZ2B bromodomain; AlphaScreen BAZ2B-H3K14Ac peptide displacement; Q9UIF8; 360,000 tested, 4.4% active; Potency, µM (series often up to 114 µM), for inactives: at the top dose activity change, negative = inhibition, most hits filed as inhibitors; AID 504333; note: % is set by controls: 0 for no effect and ±100 for the full control effect; nearly all actives have a fitted effect of over 60% in size
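AlphaScreen displacement: compounds (up to 110uM) incubated 30 min at room temperature with a preformed 50 nM BAZ2B/50 nM biotinylated H3K14Ac peptide complex in PBS pH 7.4 with Tween-20. Donor and acceptor beads at 10 ug/mL final added, 20 min light-protected before reading.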
Sfp inh – inhibitors of Bacillus subtilis Sfp phosphopantetheinyl transferase; Biochemical Sfp PPTase activity, qHTS; AID 1490; Potency, µM, for inactives: largest response in the series, negative = inhibition, hits mostly inhibitors; 310,000 tested, 3.5% active; Q9F4F7;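 note: the enzyme is Sfp with the accession as filed and its product quenches rhodamine fluorescence; 0% = enzyme reaction without inhibitor and -100% = no enzyme wells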
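Fluorescence-quenching assay with 15 nM Sfp, 5 uM rhodamine-CoA and 12.5 uM BHQ-2-labelled ybbR peptide in pH 7.6 Hepes/MgCl2 buffer. Enzyme was pre-incubated with compound for 15 min at room temperature. Rate was taken from the 30-min fluorescence change (525/598 nm).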
G9a inh – G9a (human) methyltransferase inhibition. G9a H3K9 monomethylation, AlphaScreen, 2 h. Q96KQ7. Potency, µM (top dose mostly 102 µM), for the others: top-dose activity, negative = inhibition, hits mostly inhibitors. 350,000 tested, 8.8% active; note: % is set by controls: 0 for no effect and ±100 for the full control effect; nearly all actives have a fitted effect of over 75% in size
Target sequence (Q96KQ7 913-1193 limits assumed): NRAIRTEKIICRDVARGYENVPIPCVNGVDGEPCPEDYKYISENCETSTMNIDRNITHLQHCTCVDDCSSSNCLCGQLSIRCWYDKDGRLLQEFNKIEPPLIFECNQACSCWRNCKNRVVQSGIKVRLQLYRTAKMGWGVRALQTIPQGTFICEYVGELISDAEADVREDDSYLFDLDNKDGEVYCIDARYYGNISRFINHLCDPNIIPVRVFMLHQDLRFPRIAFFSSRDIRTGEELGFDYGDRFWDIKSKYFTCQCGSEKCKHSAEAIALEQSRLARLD
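Chemiluminescent proximity detection of H3K9 monomethylation, read after 10 min bead incubation in the dark. Reaction: 20 nM G9a, 500 nM biotin-H3K9 peptide, 20 uM SAM cofactor, 2 h, room temperature, following 15 min enzyme-compound preincubation.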
HP1b binding inh – blocks HP1-beta chromodomain binding to methylated histone tails; P83916; AlphaScreen HP1-beta / biotin-H3K9me3 peptide binding; Potency, µM (doses to about 114 µM), inactives show top-dose activity change, negative = inhibition, usual class: inhibitors; 390,000 tested, 0.56% active; note: nearly all actives have a fitted effect of over 70% in size
Target sequence (P83916 whole entry, looked up): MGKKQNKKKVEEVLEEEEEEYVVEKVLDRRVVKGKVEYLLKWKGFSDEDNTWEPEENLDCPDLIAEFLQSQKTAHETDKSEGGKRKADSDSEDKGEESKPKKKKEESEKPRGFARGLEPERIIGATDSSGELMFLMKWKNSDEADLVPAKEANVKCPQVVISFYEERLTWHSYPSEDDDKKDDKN
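Compound inhibition of the preformed complex between 50 nM HP1-beta and 50 nM biotinylated H3K9me3 peptide was read by AlphaScreen. Buffer was PBS pH 7.4 with 0.01% Tween-20. Incubations ran 30 min at room temperature, with 10 ug/mL donor/acceptor beads.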
PLK1 PBD block – inhibitors of human PLK1 polo-box domain binding; Plk1 PBD binding of FITC phosphopeptide, fluorescence polarization; Potency, µM, inactives show max response, negative = inhibition, hits mostly inhibitors; 360,000 tested, 2.8% active; AID 720504; note: series mostly up to about 57 µM; % is set by controls: 0 for no effect and ±100 for the full control effect; nearly all actives have a fitted effect of over 65% in size
JMJD2A Tudor – JMJD2A Tudor domain (human) inhibition; AlphaScreen JMJD2A-Tudor / H3K4me3 peptide binding; O75164; AID 504339; 390,000 tested, 4.4% active; Potency, µM (titrated, usually from 114 µM), without a hit: at the top dose activity change, negative = inhibition, usual class: inhibitors; note: % is set by controls: 0 for no effect and ±100 for the full control effect; nearly all actives have a fitted effect of over 50% in size
Starred values were filed as active, the others as inactive; ? = inconclusive; . = no result given; [ ] = another dose, or the depositor's remark. Calls come from the whole dose curve; as a rule, active = well fitted curve in the direction sought with a large enough effect; inconclusive = small, poorly fitted or top-dose-only effect, or another doubt; inactive = no such curve, though single readings can be large; an effect the other way counts as inactive or inconclusive. Potency is the fitted concentration of half-maximal effect.

SMILES	BAZ2B inh	Sfp inh	G9a inh	HP1b binding inh	PLK1 PBD block	JMJD2A Tudor
CCN(CC)CCNC(=O)c1ccc(NC(=O)C2CC(=O)N(c3ccc4c(c3)OCCO4)C2)cc1 (stereo unspecified)	0.2%	.	39.8µM*	12.8%	-26.5%	-8.5%
CCCCSCCCNC(=O)CN1C(=O)COc2ccc(S(=O)(=O)N3CCC(C)CC3)cc21	-6.7%	.	?	18.9%	.	-20.5%
COC(=O)c1cn(CC(=O)Nc2ccccc2C)c2ccccc12	-5.6%	3.2%	-1.4%	32.7%	-12.6%	-10.5%
CCn1c(SCC(=O)Nc2ccc3c(c2)c2ccccc2n3CC)nnc1-c1ccco1	10.0%	-1.3%	9.6%[12.7 µM]	15.8µM*	26.7µM*	28.2µM*
Cc1ccc(S(=O)(=O)O)cc1C	.	10.9%	25.8%[59 µM]	.	.	.
CC1CN(c2oc(Cc3cccc4ccccc34)nc2C#N)CC(C)O1 (stereo unspecified)	?	-14.9%	25.1µM*	-46.7%	1.6%	?
Cc1ccc(S(=O)(=O)NCC(c2ccco2)N2CCN(c3ccccc3F)CC2)cc1 (stereo unspecified)	-4.5%	.	-0.9%[59 µM]	32.5%	.	-7.1%
CCN(CC)C(=O)CSc1nnc2nnc3cc(OC)ccc3n12	-15.9%	2.3%	35.5µM*	10.5%	23.8µM*	-18.4%
COC(=O)c1ccc(C(=O)OCCCc2nc3ccc(N)cc3[nH]2)cc1	-11.1%	16.4%	-6.6%[59 µM]	7.1%	-1.5%	-28.2%
N#Cc1cccc(NC(=O)N2CCCC3(CCN(C(=O)c4cc(C(F)(F)F)cc(C(F)(F)F)c4)CC3)C2)c1	.	12.8%	-0.6%[12.7 µM]	.	.	.
O=C(Nc1cccc(S(=O)(=O)NC2=NCCCCC2)c1)c1cc(-c2ccco2)nc2ccccc12	?	5.01µM*	?	?	-19.2%	-20.1%
COC(=O)c1c(NC(=O)/C=C/C(=O)O)sc(C)c1-c1ccc(C)cc1	-24.6%	5.1%	?	11.0%	-19.1%	-21.7%
CC(=O)c1ccc(Nc2cc(C)nc3ncnn23)cc1	-3.9%	10.6%	-7.0%	25.3%	-1.5%	?
Cc1scc(CN2CCN(c3ccccc3F)CC2)c1C	28.5%	.	3.1%[59 µM]	91.5%	.	18.7%
Cc1ccc(/C=N/N2CCOCC2)s1	-30.3%	10.1%	5.7%	22.0%	-4.1%	-22.7%
COc1ccc(CN(Cc2ccccc2)S(=O)(=O)c2ccccc2)cc1COc1ccc(NC(C)=O)cc1	.	.	.	.	.	-31.3%
CCc1ccc(C2NC(=O)c3[nH]nc(-c4cccc(OC)c4)c32)cc1 (stereo unspecified)	.	.	3.0%[59 µM]	3.7%	.	-24.0%
CCN(Cc1ccncc1)C(=O)c1cccc(S(=O)(=O)N2CCCCC2)c1	.	.	.	33.3%	-12.1%	-11.5%
O=C(Nc1nc(-c2ccccc2)cs1)NC1CCCCC1	-6.0%	6.0%	13.2%[59 µM]	14.1%	-1.7%	-25.4%
CCOC(=O)N1CCN(C(=O)CSc2nc(=O)n3ccccc3n2)CC1	-4.1%	.	18.5%[2.33 µM]	24.0%	-5.9%	-3.4%
C/C(=N\Nc1nc(C)cc(C)n1)c1ccc(N2CCOCC2)cc1	-9.9%	6.3%	-0.7%	34.5%	-6.3%	-21.0%
O=C(Nc1ccccc1)Nc1ncc([N+](=O)[O-])s1	?	-5.6%	44.7µM*	-0.8%[57 µM]	?	-31.0%
O=C(O)/C=C/C(=O)Nc1ccc(Oc2ccc(NC(=O)/C=C/C(=O)O)cc2)cc1	50.1µM*	-12.6%	?	.	.	.
CN(C)C(=O)COc1ccc2c3c(c(=O)oc2c1)CCCC3	15.9%	-7.8%	15.3%[0.501 µM]	21.8%	-5.8%	-16.6%
COc1ccc(C)cc1Nc1n[n+](-c2ccccc2)c(-c2ccc(C(=O)O)cc2)s1	39.8µM*	56.2µM*	10µM*	-7.6%	-25.3%	35.5µM*
SMILES	BAZ2B inh	Sfp inh	G9a inh	HP1b binding inh	PLK1 PBD block	JMJD2A Tudor
COc1ccc(N2CC(C(=O)N3CCN(Cc4ccc5c(c4)OCO5)CC3)CC2=O)cc1 (stereo unspecified)	-14.5%	2.7%	1.6%	8.6%	-3.9%	-12.3%
CCc1ccc(-c2nc(CN3CCC(C(=O)NCCN(CC)c4ccccc4)CC3)c(C)o2)cc1	?	-14.1%	?	?	7.4%	50.1µM*
COC(=O)c1cc(=O)n(CCc2ccc(OC)c(OC)c2)c(=Nc2ccc(F)c(Cl)c2)s1	?	?	25.1µM*	-6.4%	-8.8%	?
CC(NC(=O)C1CCC(C(=O)NC(C)c2ccccc2)CC1)c1ccccc1 (stereo unspecified)	3.8%	10.4%	22.6%	15.1%	-2.1%	-17.0%
Cc1nc([N+](=O)[O-])c(SCC(O)CCl)n1Cc1ccc(Cl)cc1 (stereo unspecified)	-35.9%	22.6%	28.2µM*	24.1%	-7.8%	-20.3%[11.4 µM]
CC1CCN(C(=O)CSc2nc(-c3ccc(C(C)C)cc3)no2)CC1	62.8%	.	38.7%[59 µM]	84.5%	.	44.2%
COc1cccc(N=Cc2c[nH][nH]c2=O)c1	-8.9%	14.4%	.	-10.8%	26.7µM*	56.2µM*
Oc1ccccc1NCC(O)Cn1ccc2ccccc21 (stereo unspecified)	50.1µM*	-27.4%	28.2µM*	-72.5%	?	2.82µM*
CC(C)(C)c1ccc(S(=O)(=O)/N=C2\C=C(NS(=O)(=O)c3ccccc3)C(=O)c3ccccc32)cc1	28.2µM*	-8.9%	10µM*	?	13.4µM*	25.1µM*
Nc1ccc2nc(CCCCCCCCc3nc4ccc(N)cc4[nH]3)[nH]c2c1	22.4µM*	-0.9%	31.6µM*	3.7%	-12.1%	50.1µM*
